Experimental findings from PubChem BioAssay are described below.

SMILES strings stand for the structures. Unmarked numbers belong to inactive results. No rule for the calls is given here.

Chain of Pantothenate synthetase (Mycobacterium tuberculosis (strain ATCC 25618 / H37Rv)) (P9WIL5 whole entry, looked up): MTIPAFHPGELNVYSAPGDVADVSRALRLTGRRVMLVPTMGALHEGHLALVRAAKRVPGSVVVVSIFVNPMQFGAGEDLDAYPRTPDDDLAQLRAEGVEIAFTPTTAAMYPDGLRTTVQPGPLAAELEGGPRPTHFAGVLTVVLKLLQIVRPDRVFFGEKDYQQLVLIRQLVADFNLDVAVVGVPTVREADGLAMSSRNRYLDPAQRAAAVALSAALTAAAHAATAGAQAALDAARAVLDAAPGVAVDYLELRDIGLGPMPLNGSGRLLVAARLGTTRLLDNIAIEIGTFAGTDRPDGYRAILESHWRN

The experiment concerns the target Pantothenate synthetase (Mycobacterium tuberculosis (strain ATCC 25618 / H37Rv)) (UniProt P9WIL5). As to the kind of experiment: Recombinant Mtb pantothenate synthetase (PanC) inhibitors, coupled enzyme, confirmatory (AID 375).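 Also: 0% = full reaction with vehicle and 100% = no enzyme background.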 As to conditions: coupled enzyme assay; at 10 µM, hits give high values.
As to `CCc1c(C)nc(N)n2c(SCC(=O)N3CCCc4ccccc43)nnc12`, the inhibition was 2%.
The figure for `N#CC1=C(SCC(=O)NC23CC4CC(CC(C4)C2)C3)NC(=O)C(C#N)C12CCCCC2` (stereo not given) is 0%; for `O=C(CSc1nnc(C2CC2)n1Cc1ccccc1)c1ccc(S(=O)(=O)N2CCOCC2)cc1` it is 0%; for `Cc1cnc(NC(=O)CSc2nnc(-c3ccccc3)n2Cc2ccccc2)s1` it is 0%.
On to `Cc1ccc(S(=O)(=O)N2CCOCC2)cc1C(=O)Nc1nc(-c2cccnc2)cs1`, for which the inhibition is 0%.
Regarding `Cn1c(/C(C#N)=C/Nc2ccccn2)nc2ccccc21`, the inhibition is 0%.
Take `CCCN(CC1CC1)C(=O)Nc1ccccc1C`: the inhibition is 1%.
`O=C(N1CCOCC1)N1CCC(NC(=O)C23CC4CC(CC(C4)C2)C3)CC1`: the inhibition is 0%.
Turning to `O=S(=O)(c1cccs1)N1CCN(C/C=C/c2ccccc2)CC1`, the inhibition is 0%.
For `N#Cc1ccc(CSc2nnc(-c3cnccn3)o2)cc1`, the inhibition is 5%.
For the molecule `CC(=O)c1cccc(NC(=O)N2CCCC2C(=O)NCc2ccc(C)cc2)c1` (stereo not given), the inhibition is 4%.
In the case of `Cc1ccc(S(=O)(=O)NCC(c2cccnc2)N(C)C)cc1` (stereo not given) it was 3%.
The figure for `Cc1coc(NC(=O)CSc2nc(-c3ccncc3)cc(C(F)(F)F)c2C#N)n1` is 0%; for `Cc1ccnc(NC(=O)C2CCC(CNc3c(N4CCCC4)c(=O)c3=O)CC2)c1` (stereo not given) it is 0%.
As to `O=C(CSc1nnc(C2COc3ccccc3O2)o1)N1CCCc2ccccc21` (stereo not given), the inhibition was 0%.
`CC(C)(Oc1ccc(Cl)cc1)C(=O)NCc1ccncc1`: the inhibition is 3%.
For `COc1ccc(Cn2c(C)nc3c(c2=O)c2nc4ccccc4nc2n3Cc2ccco2)cc1`, the inhibition is 9%.
With `Cc1ccc2cc(CN(Cc3ccc4c(c3)OCO4)Cc3nnnn3Cc3ccco3)c(=O)[nH]c2c1C`, the inhibition is 0%.
As to `c1cc2c(cc1C1=Nn3c(nnc3C3CCCCC3)SC1)OCO2`, the inhibition was 0%.
Take `CCOC(=O)c1[nH]c(C)c(C(=O)N2CCN(c3ccc(F)cc3)CC2)c1C`: the inhibition was 0%.
The figure for `CSc1nc(N2CCOCC2)c2c(c1C#N)CCCCC2` is 0%.
On to `C=C(C)COc1ccc(-c2nc(N)ncc2Oc2ccccc2OCC)c(O)c1`, for which the inhibition was 1%.
For the molecule `O=C(OCc1ccc2c(c1)OCO2)c1ccc(S(=O)(=O)N2CCCCC2)cc1`, the inhibition is 0%.
As to `CCN(c1cccc(C(F)(F)F)c1)S(=O)(=O)c1ccc2c(c1)CCN2C(=O)C1CC1`, the inhibition is 3%.
With `COc1ccc(C(=O)c2coc3ccc(O)c(CN4CCCCC4)c23)cc1`, the inhibition is 0%.
As to `O=C(COc1ccc(=O)n(-c2ccccc2)n1)Nc1ccccc1`, the inhibition is 0%.
For the molecule `O=C(CN1C(=O)CCSc2ccccc21)Nc1ccccc1`, the inhibition was 0%.
In the case of `Cc1ncc([N+](=O)[O-])n1CC(O)CCl` (stereo not given) it was 0%; in that of `Cc1ccc(-n2c(Cc3cccn3C)nnc2SCC(=O)NCc2ccc3c(c2)OCO3)cc1`, 0%.
Consider `COCCn1nnnc1C(c1cccs1)N1CCN(c2cc(C)ccc2C)CC1` (stereo not given), for which the inhibition was 0%.
On to `CCOC(=O)c1c(NC(=O)Cn2c(C)nc3ccccc32)sc2c1CCC2`, for which the inhibition is 0%.
The figure for `Cn1c(=O)[nH]c(=O)c2c1nc(N1CCCCCC1)n2CCCSc1nc2ccccc2o1` is 8%; for `CCCOc1ccc(N2C(=O)CC(NCCCN3CCC(C(N)=O)CC3)C2=O)cc1` (stereo not given) it is 4%.
For `COC(=O)CSc1nnc(-c2ccncc2)o1`, the inhibition is 0%.
In the case of `CCc1ccc(CN(C)CCc2ccccn2)cc1` it was 1%.
With `COc1ccc(N(CC(=O)N2CCCCC2)S(=O)(=O)c2ccccc2)c(OC)c1`, the inhibition is 0%.
Consider `COc1cc2c(cc1OC)C(c1cc(OC)c(OC)c(OC)c1)NCC2` (stereo not given), for which the inhibition was 0%.
Take `Cc1noc(/C=C/N(C)C)c1S(=O)(=O)N1CCCC(C(=O)NC2CCCCC2)C1` (stereo not given): the inhibition is 8%.
With `O=C(CCCCn1c(=O)[nH]c2ccsc2c1=O)NCc1cccnc1`, the inhibition was 5%.
As for `Cc1ccc(CN2C(=O)CCC2C(=O)NCC2CCCO2)cc1` (stereo not given), the inhibition was 3%.

As usually defined, the inhibition is the percentage by which the read-out fell short of the control.
